RORg inh – ROR gamma (mouse) transcription inhibition | P51450 | Drosophila S2 Gal4-RORgamma UAS-luciferase reporter, 20 h | Potency, µM (titrated, usually from 53.6 µM), for inactives: at the highest dose activity change, negative = inhibition, usual class: inhibitors | 5.4% of 310,000 active | AID 2551; note: potency is the fitted concentration of half-maximal effect; nearly all actives have a fitted effect of over 60% in size
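Drosophila S2 cells stably expressing Gal4-DBD/mouse RORγ fusion under metallothionein promoter plus UAS-luciferase; compound 1 h, then 700 uM CuSO4 induction for 20 h at ambient temperature; inhibition read as reduced luminescence.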
VP16 counter – inhibits Gal4-VP16 luciferase reporter, ROR gamma counter-screen; Drosophila S2 Gal4-VP16 UAS-luciferase, luminescence, 20 h; Potency, µM (series often up to 53.6 µM), without a hit: at the top dose activity, negative = inhibition, hits mostly inhibitors; 3.5% of 310,000 active; AID 2546;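 note: Gal4-VP16 expression switched on by copper sulfate through the metallothionein promoter; potency is the fitted concentration of half-maximal effect; nearly all actives have a fitted effect of over 50% in size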
ELG1 repair inh – inhibitors of ELG1-dependent DNA repair in HEK293T cells; HEK293T ELG1-luciferase reporter, luminescence, 16 h; DNA damage induced by 5-fluorouridine; Potency, µM (highest dose often 46.1 µM), inactives show at the highest dose activity change, negative = inhibition, actives largely listed as inhibitors; 2.3% of 330,000 active; note: potency is the fitted concentration of half-maximal effect; nearly all actives have a fitted effect of over 55% in size
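HEK293T cells expressing luciferase-tagged ELG1 (2,000/well) received 5-Fluorouridine plus compound or DMSO for 16 hr at 37 °C. Luciferase was read by ONE-Glo luminescence after 30 min at room temperature.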
TSHR antagonist – blocks TSH signaling through the human TSH receptor | 0.2% of 330,000 active | P16473 | TSHR-expressing cells, TSH-stimulated cAMP HTRF, 2 h; stronger effect = lower value | activity change, negative = inhibition, % at 11.5 µM;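 active = activity change below a set negative limit, meaning inhibition stronger than a set level, cut at about -70% in these data; inconclusive = activity change between two set negative limits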
Target sequence (P16473 whole entry, looked up): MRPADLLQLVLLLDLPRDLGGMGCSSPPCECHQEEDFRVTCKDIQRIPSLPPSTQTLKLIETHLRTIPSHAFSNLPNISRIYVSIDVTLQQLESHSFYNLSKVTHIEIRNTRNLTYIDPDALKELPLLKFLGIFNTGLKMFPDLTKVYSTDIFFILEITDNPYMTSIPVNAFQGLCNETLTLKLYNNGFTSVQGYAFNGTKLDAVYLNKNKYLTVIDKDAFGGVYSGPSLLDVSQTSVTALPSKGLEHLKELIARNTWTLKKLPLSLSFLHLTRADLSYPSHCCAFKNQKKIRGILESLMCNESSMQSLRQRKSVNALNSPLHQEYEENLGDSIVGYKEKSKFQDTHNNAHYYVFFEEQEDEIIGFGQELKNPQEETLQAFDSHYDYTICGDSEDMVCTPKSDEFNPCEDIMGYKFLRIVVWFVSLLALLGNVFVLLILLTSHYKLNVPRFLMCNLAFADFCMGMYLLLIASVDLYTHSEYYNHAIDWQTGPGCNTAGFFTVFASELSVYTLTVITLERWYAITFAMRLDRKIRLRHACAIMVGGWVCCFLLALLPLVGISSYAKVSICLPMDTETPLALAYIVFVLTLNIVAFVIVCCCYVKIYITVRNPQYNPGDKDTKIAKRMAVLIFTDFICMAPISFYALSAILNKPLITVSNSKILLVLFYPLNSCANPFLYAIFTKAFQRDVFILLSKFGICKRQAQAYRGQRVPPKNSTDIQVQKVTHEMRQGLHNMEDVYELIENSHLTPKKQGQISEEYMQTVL
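Inhibition of cAMP made by TSHR-expressing cells under TSH stimulation (4nM final, EC80; 2 h, 37 deg C) is quantified with a one-step lysis HTRF kit, anti-cAMP cryptate versus cAMP-d2.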
Coupling enz – coupling enzyme interference in Giardia aldolase counter-screen; activity change, negative = inhibition, % at 58.2 µM, hits read low; AID 2472; coupling enzyme system counterscreen, AmpLite Red fluorescence; 0.67% of 290,000 active; in the data active = activity change below about -30%
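Final compound at 57.5 uM, incubated 10 min at RT with coupling enzyme reagent (glyceraldehyde-3-phosphate), then 20 min with substrate and AmpLite Red detection. Fluorescence read at 525/598 nm; tests interference with the coupling assay, not aldolase inhibition.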
Starred values were filed as active, the others as inactive; ? = inconclusive; . = not tested or not shown; ! = not active in a repeat; [ ] = dose if it differs, or a comment. Sampled rows, rich in hits. Any-hit rate of the full collection: about 8%. Unless noted, calls come from the whole dose curve; as a rule, active = well fitted curve in the direction sought with a large enough effect; inconclusive = small, poorly fitted or top-dose-only effect, or another doubt; inactive = no such curve, though single readings can be large; an effect the other way counts as inactive or inconclusive. % is set by controls: 0 for no effect and ±100 for the full control effect.

SMILES	RORg inh	VP16 counter	ELG1 repair inh	TSHR antagonist	Coupling enz
CCCC(=O)NC(=S)Nc1ccccc1C(=O)OC	15.8µM*	?	9.9%	-5.9	0.8
COc1ccc2sc(NC(=O)c3ccco3)nc2c1	10µM*	?	?	-20.3	-0.9
O=C(O)c1cnn(-c2nc(-c3cccc([N+](=O)[O-])c3)cs2)c1C(F)(F)F	25.6%	-1.8%	6.2%	0.8	14.2
O=C(CCC(=O)Nc1ccc(F)cc1)N/N=C/c1ccccc1O	14.1µM*	-23.6%	10.1%	-0.1	-2.2
COC(=O)c1cc(NC(=S)NCc2ccc(Cl)cc2)cc(C(=O)OC)c1	?	?	-0.1%	-4.6	1.0
COc1ccc2[nH]c(C)c(CCN(Cc3cccs3)C(=S)Nc3ccc(F)cc3)c2c1	-35.1%	-26.7%	-29.3%	20.3	-8.2
C=CCN1C(=O)c2ccc(C(=O)N(C)CC(=O)Nc3ccccc3C(F)(F)F)cc2C1=O	-12.4%	-1.4%	25.0%	5.8	.
O=C(Nc1nc(-c2ccc(F)cc2)cs1)c1cnccn1	2.24µM*	?	19.5%	-0.6	-2.4
CNc1c(-n2cc(C(=O)OC)c(C(=O)OC)c2C(=O)OC)c(=O)n(C)c(=O)n1C	4.1%	2.5%	0.0%	5.0	3.1
N/C(COc1ncn(-c2ccccc2)n1)=N\S(=O)(=O)c1ccc(Cl)cc1Cl	11.0%	10.6%	16.4µM*	4.1	-1.7
CCc1ccc(S(=O)(=O)/N=C2\C=C(Nc3ccc(C(=O)O)cc3)C(=O)c3ccccc32)cc1	11.2µM*	?	4.61µM*	-41.0	-47.6*
O=C(C[C@@H]1C/C=C\C[C@@H](Cc2ccc(F)cc2)C(=O)OCCNC1=O)NCCO	.	.	6.5%	1.8	.
CCOc1cc(/C=N\Nc2ncc(F)c(N3CCOCC3)n2)ccc1Oc1nc(Cl)ncc1F	?	?	23.1µM*	1.6	-0.8
O=C(CCC(=O)N1CCN(S(=O)(=O)c2ccccc2Cl)CC1)c1ccccc1	.	.	-27.0%	-2.1	.
CCc1ccc(NC(=S)Nc2ccc3[nH]c(=O)[nH]c3c2)cc1	12.6µM*	-65.5%	0.7%	11.4	0.6
O=C(Nc1nccs1)c1ccc(-c2ccc(Cl)cc2)o1	3.98µM*	?	?	7.1	1.3
CC(=O)CCS(=O)(=O)c1ccc(Oc2ccc(S(=O)(=O)CCC(C)=O)cc2)cc1	8.91µM*	?	-12.3%	-5.4	-1.8
CCCCC(=O)NC(=S)Nc1cccc(NC(=O)c2ccccc2)c1	2.24µM*	7.94µM*	?	7.3	1.7
CC(/C=C/c1ccc2c(c1)OCO2)=N/NC(=O)c1cccnc1	3.55µM*	6.31µM*	15.8%	5.5	0.4
COc1ccccc1NC(=S)NCc1ccc(Cl)cc1	11.2µM*	8.91µM*	-4.7%	-0.7	-1.4
CN(C)C1(CNC(=O)C2CCN(S(=O)(=O)c3ccccc3C(F)(F)F)CC2)CCCCC1	2.4%	-2.9%	0.0%	3.4	.
O=S(=O)(CC(CN1CCCC1)N1CCCC1)c1ccc2ccccc2c1 (stereo not given)	?	11.2µM*	11.6µM*	2.3	-4.2
CCOC(=O)N1N=C(C)CC1(O)c1ccc(Cl)cc1 (stereo not given)	-15.9%	4.3%	4.1%	5.8	-3.1
CCCCN(CCCC)C(=S)NC(=O)C(C)(C)C	3.16µM*	6.31µM*	-0.7%	-3.1	0.2
Cc1c(Cl)cccc1NC(=S)N(Cc1cccnc1)Cc1ccccc1Cl	11.2µM*	?	-17.6%	-12.3	1.1
Cc1[nH][nH]c(=O)c1C(c1c(C)[nH][nH]c1=O)c1cn(C)c2ccccc12	?	-15.5%	0.5%	3.2	-65.1*
CCCN[C@@H](C)C(=O)Nc1ccccc1C	-14.1%[16.9 µM]	8.4%[17 µM]	.	.	1.1
Cc1nnsc1C(=O)Nc1ccc(S(=O)(=O)N2CCC(C)CC2)cc1	27.2%	-27.8%	7.3µM*	-5.2	2.3
CCOc1ccccc1N1CCN(C(=S)NC(=O)C23CC4CC(CC(C4)C2)C3)CC1	3.55µM*	3.55µM*	-15.6%	-11.4	-0.4
N/C(COc1ccccc1)=N\NC(=O)c1cccnc1Oc1ccccc1	?	1.41µM*	0.9%	21.0	-2.7

Bioassay records (PubChem BioAssay)
